The values that follow come from PubChem BioAssay.

Active and inactive are the calls of the source.

In assay [1] the test system is Human papillomavirus type 1a protein E7 (residues 44-93). Description: small molecules binding HPV E7 44-93 – biochemical, small-molecule microarray, residues 44-93, 635 nm fluorescence, primary screen (AID 1108).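 Also: E7 fragment applied at 1 µg/mL in TBST for 1 h at 4 C; score combines spot fluorescence with its signal to noise ratio.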 The following applies: fluorescence 635 nm, higher = more signal.
A short description of assay [2]: hepatitis C replication reporter changes, two-sided – Huh7 cells, luciferase reporter, HCV replication inhibitor project, primary screen (AID 1109).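 Also: huh7 hepatoma cells harbouring a luciferase neomycin HCV replicon reporter; luciferase luminescence as measure of HCV replicon replication; test concentration not given here.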 The conditions noted are these: Huh7 HCV replicon luciferase reporter, 48 h; higher = more signal. In general terms: Reporter assays use an easily measured gene product as a stand-in for the process of interest.
For assay [3], the target named is Left-right determination factor 2 (Homo sapiens) (UniProt O00292). Nature of the assay: small molecules binding LEFTY2 protein – biochemical, small-molecule microarray, 635 nm fluorescence scan, primary screen (AID 1110). The conditions noted are these: higher = more signal.
Sequence of Left-right determination factor 2 (Homo sapiens) (O00292 whole entry, looked up): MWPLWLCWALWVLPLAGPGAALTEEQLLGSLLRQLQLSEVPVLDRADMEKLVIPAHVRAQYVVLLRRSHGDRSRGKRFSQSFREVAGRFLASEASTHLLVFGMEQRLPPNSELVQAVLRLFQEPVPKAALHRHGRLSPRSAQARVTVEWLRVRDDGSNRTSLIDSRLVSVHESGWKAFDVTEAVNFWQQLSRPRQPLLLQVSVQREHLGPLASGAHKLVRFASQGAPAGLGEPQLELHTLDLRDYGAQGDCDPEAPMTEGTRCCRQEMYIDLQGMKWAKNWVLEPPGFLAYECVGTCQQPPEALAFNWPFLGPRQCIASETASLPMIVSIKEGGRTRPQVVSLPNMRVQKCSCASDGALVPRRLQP
Assay [4] addresses Calmodulin-1 (Homo sapiens) (UniProt P0DP23). Description: small molecules binding calmodulin-1 with EGTA – biochemical, small-molecule microarray, Cy5-labelled CALM1, profiling panel (AID 1111).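 Also: labelled calmodulin applied in Tris saline Tween buffer holding calcium plus EGTA and DTT.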 The following applies: Cy5-CALM1 binding fluorescence, higher = more signal.
Assay [5] shares this target. Nature of the assay: small molecules binding Ca-loaded calmodulin-1 – biochemical, small-molecule microarray, Cy5-labelled CALM1, plus calcium, artefact control for SMM control-protein annotation, profiling panel (AID 1112).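 Also: score merges spot fluorescence with signal to noise from triplicate slides.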 The conditions noted are these: Cy5-CALM1 binding fluorescence, higher = more signal.
Assay [6] can be described thus: probe aWnt5a binding to arrayed compounds – biochemical, biotinylated probe, 635/667 nm fluorescence, primary screen (AID 1113).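 Also: score merges 667 nm fluorescence intensity with signal-to-noise per printed feature.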 The following applies: small-molecule microarray, higher = more signal.
Assay [7] is described as follows: probe aShh binding to arrayed compounds – biochemical, biotinylated probe, 635/667 nm fluorescence, primary screen (AID 1114).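 Also: probe is biotin-labelled aShh protein from a stem cell growth factor screen; measures binding of labelled protein to compounds printed on the slide; score merges feature fluorescence at 667 nm with signal-to-noise.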 The following applies: small-molecule microarray, higher = more signal.
A short description of assay [8]: probe aNog binding to arrayed compounds – biochemical, biotinylated probe, 635/667 nm fluorescence, primary screen (AID 1115).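 Also: probe is biotinylated aNog protein used at 0.15 µg/mL for 1 h at 4 C; z-score combines 667 nm fluorescence of each spot with its signal to noise.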 The following applies: small-molecule microarray, higher = more signal.
Assay [9] concerns the target Torsin-1A-interacting protein 1 (Homo sapiens) (UniProt Q5JTV8). Description: compound microarray binding of lysate hLAP1 – cell lysate, small-molecule microarray, COS7 lysate, 635/667 nm fluorescence, primary screen (AID 1116). The conditions noted are these: 635 nm fluorescence, higher = more signal.
Assay [10] has as its target Alpha-bungarotoxin (Bungarus multicinctus) (UniProt P60615). Description: compounds binding labelled alpha-BTX control protein – biochemical, small-molecule microarray, Alexa647 label, 635/667 nm fluorescence, artefact control for SMM control protein annotation, profiling panel (AID 1117). The conditions noted are these: alpha-BTX-A647 binding fluorescence, higher = more signal.

A further assay concerns the target Albumin (Bos taurus) (UniProt P02769). Description: compounds binding labelled BSA control protein – biochemical, small-molecule microarray, Alexa647 label, 635/667 nm fluorescence, artefact control for SMM control protein annotation, profiling panel (AID 1118).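 Also: score merges 667 nm emission intensity and signal-to-noise per printed compound spot.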 The conditions noted are these: BSA-A647 binding, fluorescence 635 nm, higher = more signal.
A short description of assay [11]: probe aXIP binding to arrayed compounds – biochemical, NeuroSMM set, 635/667 nm fluorescence, primary screen (AID 1119).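 Also: probe is the protein aXip251-270 applied at 1 µg/mL to compound-printed slides; binding of probe to printed compounds measured as 667 nm fluorescence plus signal to noise.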 The conditions noted are these: small-molecule microarray, higher = more signal, called active from +8 up or from −8 down.
A short description of assay [12]: probe aNOTCH3 binding on compound microarray – biochemical, small-molecule microarray, 635/667 nm fluorescence, primary screen (AID 1120).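 Also: probe is a biotin-tagged antibody raised against NOTCH3 rather than NOTCH3 protein; score merges spot fluorescence near 667 nm with spot signal to noise.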 The conditions noted are these: higher = more signal.
The nature of assay [13]: probe aNOTCH2 binding on compound microarray – biochemical, small-molecule microarray, 635/667 nm fluorescence, primary screen (AID 1121).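 Also: score merges feature fluorescence read at 667 nm with its signal to noise.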 The conditions noted are these: higher = more signal.
In assay [14] the target is Carbonic anhydrase 2 (Homo sapiens) (UniProt P00918). Nature of the assay: compounds binding carbonic anhydrase 2 – biochemical, small-molecule microarray, Alexa647-labelled CAII, profiling panel (AID 1122). The following applies: CAII-A647 binding fluorescence, higher = more signal.
Assay [15] is described as follows: COS7 lysate on small-molecule microarray, probe aHis, 635 nm (AID 1123).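 Also: z-score combines 667nm fluorescence intensity with signal-to-noise per printed compound spot.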 The conditions noted are these: COS7 cell lysate, fluorescence, higher = more signal.
A short description of assay [16]: probe aLAP1 signal on lysate-treated microarray – cell lysate, small-molecule microarray, COS7 lysate, primary screen (AID 1124).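 Also: lysate comes from COS7 cells expressing LAP1 and is applied at 0.3 µg/mL; score merges spot fluorescence near 667 nm with signal-to-noise over triplicate slides.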 The conditions noted are these: probe aLAP1, fluorescence, higher = more signal.
For a further assay, the system named is Sam68 (KHDRBS1). Description: compounds binding KHDRBS1 protein – biochemical, small-molecule microarray, 635 nm fluorescence, primary screen (AID 1125).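 Also: score merges 667 nm channel intensity with signal to noise over triplicate slides.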 The following applies: higher = more signal.
The test system of assay [17] is Chordin-like protein 2 (CHRDL2). Nature of the assay: compounds binding chordin-like 2 – biochemical, small-molecule microarray, 635 nm fluorescence, primary screen (AID 1126).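 Also: printed compound slides probed with Chrdl2 protein at 4 µg/mL for 1 h at 4 C; score merges 667 nm emission intensity with signal to noise over three replicate slides.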 The conditions noted are these: fluorescence 635 nm, higher = more signal.
Assay [18] deals with Concanavalin-A (Canavalia ensiformis) (UniProt P02866). Nature of the assay: compounds binding concanavalin A lectin – biochemical, small-molecule microarray, Alexa647 label, 635 nm, artefact control for SMM control protein annotation, primary screen (AID 1127).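 Also: z combines 667 nm emission intensity with signal-to-noise across three replicate slides.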 The following applies: ConA-A647 binding fluorescence, higher = more signal.
Sequence of Concanavalin-A (Canavalia ensiformis) (P02866 whole entry, looked up): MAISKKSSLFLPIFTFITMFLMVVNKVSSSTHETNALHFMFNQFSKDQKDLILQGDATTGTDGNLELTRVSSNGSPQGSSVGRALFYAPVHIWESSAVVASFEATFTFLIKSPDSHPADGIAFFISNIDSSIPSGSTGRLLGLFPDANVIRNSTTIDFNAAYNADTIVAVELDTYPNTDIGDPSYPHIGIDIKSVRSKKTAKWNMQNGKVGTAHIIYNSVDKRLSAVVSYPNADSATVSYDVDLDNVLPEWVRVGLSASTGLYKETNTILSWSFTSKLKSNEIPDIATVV

Sequence of Albumin (Bos taurus) (P02769 whole entry, looked up): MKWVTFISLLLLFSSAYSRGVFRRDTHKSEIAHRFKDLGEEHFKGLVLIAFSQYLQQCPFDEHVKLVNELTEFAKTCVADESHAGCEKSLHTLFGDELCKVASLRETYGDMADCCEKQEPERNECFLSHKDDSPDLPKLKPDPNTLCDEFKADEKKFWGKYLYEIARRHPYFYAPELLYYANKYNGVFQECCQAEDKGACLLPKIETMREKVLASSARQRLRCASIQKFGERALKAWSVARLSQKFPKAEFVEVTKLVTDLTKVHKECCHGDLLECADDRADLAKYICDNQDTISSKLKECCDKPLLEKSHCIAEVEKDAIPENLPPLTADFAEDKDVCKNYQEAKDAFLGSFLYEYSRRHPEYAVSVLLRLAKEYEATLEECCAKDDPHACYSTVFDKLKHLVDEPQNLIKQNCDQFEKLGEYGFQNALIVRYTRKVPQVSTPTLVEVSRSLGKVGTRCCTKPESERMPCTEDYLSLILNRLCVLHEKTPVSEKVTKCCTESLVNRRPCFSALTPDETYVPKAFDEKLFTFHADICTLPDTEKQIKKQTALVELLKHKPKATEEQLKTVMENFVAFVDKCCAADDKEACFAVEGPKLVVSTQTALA
Sequence of Torsin-1A-interacting protein 1 (Homo sapiens) (Q5JTV8 whole entry, looked up): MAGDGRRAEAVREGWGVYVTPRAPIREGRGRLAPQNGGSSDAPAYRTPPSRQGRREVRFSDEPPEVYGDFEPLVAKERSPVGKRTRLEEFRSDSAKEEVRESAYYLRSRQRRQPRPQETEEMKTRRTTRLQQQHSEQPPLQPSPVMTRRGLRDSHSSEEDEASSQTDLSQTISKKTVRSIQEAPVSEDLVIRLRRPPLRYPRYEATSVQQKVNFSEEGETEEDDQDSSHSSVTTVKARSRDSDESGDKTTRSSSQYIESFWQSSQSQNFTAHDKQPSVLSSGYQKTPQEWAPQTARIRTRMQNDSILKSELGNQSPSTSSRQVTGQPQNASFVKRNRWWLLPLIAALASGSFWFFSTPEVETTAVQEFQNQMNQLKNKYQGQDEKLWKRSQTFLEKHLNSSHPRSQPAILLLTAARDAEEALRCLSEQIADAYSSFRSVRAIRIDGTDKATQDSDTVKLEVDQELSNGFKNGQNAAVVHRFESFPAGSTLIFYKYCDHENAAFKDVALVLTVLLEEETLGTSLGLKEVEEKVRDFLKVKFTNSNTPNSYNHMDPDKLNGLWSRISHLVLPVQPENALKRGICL
Sequence of Alpha-bungarotoxin (Bungarus multicinctus) (P60615 whole entry, looked up): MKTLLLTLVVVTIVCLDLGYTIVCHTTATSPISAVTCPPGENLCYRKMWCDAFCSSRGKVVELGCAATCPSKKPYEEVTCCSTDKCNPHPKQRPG

As to `C=CCN1C(=O)[C@@]2(O[C@@H](CCn3cc([C@H](O)c4ccccc4)nn3)[C@H]([Si](C)(C)c3ccc(OC)cc3)[C@H]2C)c2cc(N3CCOC3=O)ccc21`, the composite z-score in assay [1] is -0.0922; in assay [3], -0.125; in assay [4], 0.0419; in assay [5], 0.462; in assay [6] it was -0.0754; in [7] it was -0.2. The composite z-score in [8] was -0.0428; in assay [9] it was 0.559; in [10], -0.577; with Albumin (Bos taurus), 0.0865; in assay [12], -0.0932; in [13], -0.0666. Moreover, the composite z-score in assay [14] is 0.614; in assay [15] it was 1.02; in assay [16], 0.0741; in the assay on Sam68 (KHDRBS1), 1.11; in assay [17], -0.0548; in assay [18], -0.559. The molecule also yielded a z-score in assay [2] of -3.71. Besides, the composite Z-score in assay [11] was 0.146 (inactive).
Consider `O=C1C2C=CC(C(O)C#Cc3ccccc3)N(Nc3ccccc3)C2C(=O)N1c1ccccc1` (stereo not given), for which the composite z-score is -0.369 in assay [1]; -0.365 in [3]; 0.482 in assay [4]; 0.373 in assay [5]; -0.096 in assay [6]; -0.16 in assay [7]. The composite z-score in assay [8] was 0.839; in assay [9], 0.945; in assay [10], 0.472; in the assay with Albumin (Bos taurus) it was 0.812; in [12], -0.0077; in [13], -0.0176. The composite z-score in assay [14] is 0.812; in assay [15], 1.94; in assay [16], 0.435; in the assay on Sam68 (KHDRBS1), 0.432; in assay [17], -0.575; in [18], -0.414. The z-score in assay [2] was -0.049. Besides, the composite Z-score in assay [11] is 0.634 (inactive).
For `C=CCc1cccc([C@@H]2[C@@H](C)CC[C@H]3C(=O)N4[C@H](c5cccc(CC=C)c5)[C@@H](C)CC[C@H]4C(=O)N23)c1`, the composite z-score in assay [1] is 0.227; in assay [3], 1.09; in [4], 0.254; in assay [5], -0.831; in [6] it was 0.0893; in assay [7], 0.0899. The composite z-score in assay [8] was -0.216; in assay [9] it was 0.373; in assay [10], 1.88; with Albumin (Bos taurus), 0.593; in assay [12], 0.0827; in [13], -0.0304. The composite z-score is 0.244 in assay [14]; 0.564 in assay [15]; 0.035 in assay [16]; 0.55 in the assay with Sam68 (KHDRBS1); 0.977 in assay [17]; 1.03 in assay [18]. In addition, the z-score in assay [2] was -3.5. The composite Z-score in assay [11] was 0.576 (inactive).
As to `COc1ccc([Si](C)(C)[C@H]2[C@H](CC(=O)N(CCO)Cc3ccccc3)O[C@@]3(C(=O)N(C)c4ccccc43)[C@@H]2C)cc1`, the composite z-score in [1] is 1.3; in assay [3], 0.664; in assay [4] it was -0.416; in assay [5] it was -0.398; in [6], -0.0182; in [7] it was -0.141. Moreover, the composite z-score was -0.52 in assay [8]; 0.188 in assay [9]; 0.238 in assay [10]; 0.748 with Albumin (Bos taurus); 0.0833 in [12]; -0.155 in assay [13]. In addition, the composite z-score in [14] stood at 0.384; in assay [15], 0.136; in [16], 0.177; in the assay with Sam68 (KHDRBS1), 1.05; in [17], 1.21; in assay [18], 0.664. In assay [2], the z-score was -3.22. Also, the composite Z-score in [11] was -0.0798 (inactive).
On to `CO[C@@H]1COC(=O)CC=C[C@H](C)COC(=O)[C@H](Cc2ccccc2)NC(=O)CC=C[C@H]1C`, for which the composite z-score is -0.416 in [1]; 1.31 in [3]; -1.59 in assay [4]; -2.38 in assay [5]; -0.288 in assay [6]; 0.0048 in assay [7]. Further, the composite z-score is -0.547 in assay [8]; -0.0955 in [9]; -1.36 in [10]; -2.04 with Albumin (Bos taurus); -0.162 in [12]; -0.167 in assay [13]. Also, the composite z-score in [14] was -0.155; in assay [15] it was -0.596; in assay [16], 0.0055; in the assay with Sam68 (KHDRBS1), 0.294; in assay [17] it was 1.53; in assay [18], -0.651. This molecule displayed a z-score in assay [2] of 1.06. Further, the composite Z-score in assay [11] is 0.772 (inactive).
